From PubChem BioAssay (Tox21)
Unmarked numbers belong to inactive results. Activity calls are given as the source filed them. Calls come from the whole dose curve; as a rule, active = well fitted curve in the direction sought with a large enough effect in the repeat runs; inconclusive = weak or mixed curves; inactive = flat fitted curve, though single readings scatter.

Assay: qHTS assay to test for compound auto fluorescence at 590 nm (red) in HepG2 cell free culture (AID 720684)
Settings: cell-free medium autofluorescence, red 540/590 nm; series mostly up to 91.3 µM; fluorescence, % of Rose Bengal: at the top concentration
Source text: U.S. Tox21 Program National Center for Advancing Translational Sciences [NCATS] NIH Chemical Genomics Center [NCGC] U.S. Environmental Protection Agency [EPA] National Institutes of Environmental Health Sciences [NIEHS] National Toxicology Program [NTP] U.S. Food and Drug Administration [FDA] Tox21 Assay Overview: Compound auto fluorescence often interferes with screening of the compound library against various biological targets and signaling pathways. Some of these compounds may have fluorophoric properties. Such properties may interfere with the assay outputs resulting in false positives and/or negatives. To decrease such complications and ensure the compound activities are relevant in terms of biological response, the Tox21 10K compound library was screened for auto fluorescence. From the fluorophores used as reporter signals in our screening assays, the auto fluorescence equivalencies of compounds against three fluorophores have been evaluated: Triamterene, Fluorescein and Rose Bengal sodium for blue, green and red fluorescence, respectively. The fluorescence intensities were measured using Excitation/Emission wavelengths at 405/460nm, 485/535nm and 540/590nm for blue, green and red labels, respectively. This assay includes the red fluorescence data.
Tox21 Assay Protocol Summary: 5 uL of culture medium (MEM containing 10% FBS) per well was dispensed into black wall/clear bottom 1536-well plates using a Multidrop Combi Dispenser (ThermoFisher Scientific, Waltham, MA). After 23 nL compound or DMSO vehicle was transferred into assay plate by a pintool work station (Kalypsys, San Diego, CA), fluorescence intensities in the assay plates were measured by an Envision (PerkinElmer, Shelton, CT) plate reader using three labels for measuring blue, green and red fluorescence at […] 460, 535 and 590nm respectively.
% is set by controls: 0 for no effect and ±100 for the full control effect.

SMILES | fluorescence, % of Rose Bengal | outcome
Cc1cc(C(C)(C)c2cc(C)c(O)c(C)c2)cc(C)c1O | 0.298% | 
Nc1ccccc1C(=O)Oc1ccc2ccccc2c1 | 0.173% | 
CCCCCCCCCBr | -0.0537% | 
O=c1[nH]c2ccccc2n1C1CCN(CCCC(c2ccc(F)cc2)c2ccc(F)cc2)CC1 |  | inactive
CC(=O)[O-].[Tl+] | 0.0363% | 
CCC(C)(C)C(=O)OC1=C(c2ccc(Cl)cc2Cl)C(=O)OC12CCCCC2 | 0.0474% | 
Clc1ccc(COC(Cn2ccnc2)c2ccc(Cl)cc2Cl)cc1 (stereo not given) |  | inactive
O=CC(Br)(Br)Br | 0.0229% | 
c1ccc(Nc2ccc3ccccc3c2)cc1 |  | inactive
O=[N+]([O-])c1ccc2ccc3cccc4ccc1c2c34 | 0.0197% | 
CCCN(CC)CC1COC2(CCC(C(C)(C)C)CC2)O1 (stereo not given) | -0.0179% | 
Clc1ccc(CSC(Cn2ccnc2)c2ccc(Cl)cc2Cl)cc1 (stereo not given) | -0.065% [at 18.6 µM] | 
CCOCCOC(C)=O | -0.816% | 
CCCCN(CCCC)C(=S)[S-].CCCCN(CCCC)C(=S)[S-].[Zn+2] |  | inactive
C[C@]12Cc3nonc3C[C@@H]1CC[C@@H]1[C@@H]2CC[C@@]2(C)[C@H]1CC[C@]2(C)O | -0.143% [at 46 µM] | 
Clc1ccc(C(c2ccccc2Cl)C(Cl)(Cl)Cl)cc1 (stereo not given) |  | inactive
CC(C)(C)c1cc([N+](=O)[O-])cc(C(C)(C)C)c1O | -0.0008% | 
COc1ccc(/C(=C/C(=O)N2CCOCC2)c2ccc(Cl)cc2)cc1OC | -0.0079% | 
CC[C@H](C)[C@H]1O[C@]2(C=C[C@@H]1C)C[C@@H]1C[C@@H](C/C=C(\C)[C@@H](O[C@H]3C[C@H](OC)[C@@H](O[C@H]4C[C@H](OC)[C@@H](O)[C@H](C)O4)[C@H](C)O3)[C@@H](C)/C=C/C=C3\CO[C@@H]4[C@H](O)C(C)=C[C@@H](C(=O)O1)[C@]34O)O2 |  | inactive
N#CSCSC#N |  | inactive

SMILES | fluorescence, % of Rose Bengal | outcome
CC(=O)O[C@H]1CC[C@@]2(C)C(=CC[C@@H]3[C@@H]2CC[C@]2(C)C(=O)CC[C@@H]32)C1 |  | inactive
C[C@H]1O[C@@H](O[C@H]2[C@@H](O)C[C@H](O[C@H]3[C@@H](O)C[C@H](O[C@H]4CC[C@@]5(C)[C@H](CC[C@@H]6[C@@H]5CC[C@]5(C)[C@@H](C7=CC(=O)OC7)CC[C@]65O)C4)O[C@@H]3C)O[C@@H]2C)C[C@H](O)[C@@H]1O |  | inactive
CCOCn1c(-c2ccc(Cl)cc2)c(C#N)c(Br)c1C(F)(F)F | -0.101% | 
c1ccc2cc3c(cc2c1)-c1cccc2cccc-3c12 | 0.0657% | 
CCCCCCCCc1ccc(O)cc1 | -0.551% | 
CC(C)CC(C)Nc1ccc(Nc2ccccc2)cc1 (stereo not given) | 0.124% | 
CCCCCCCCCCCCCCCCCCn1cc[n+](C)c1 | 0.0709% | 
CC(C)(C)c1ccc(CSc2cnn(C(C)(C)C)c(=O)c2Cl)cc1 | -0.0217% | 
N#CNC#N | -0.0273% [at 95.7 µM] | 
O=C(O)c1cc[c]([Hg][Cl])cc1 | -0.0006% | 
CC(=O)[O-].CC(=O)[O-].O.O.[Cd+2] | -0.145% | 
Clc1ccc(CO/N=C(\Cn2ccnc2)c2ccc(Cl)cc2Cl)c(Cl)c1 | -0.119% [at 46 µM] | 
Clc1ccc(C(Cl)(Cl)Cl)c(Cl)c1 | -0.352% | 
ClC(Cl)=C(c1ccc(Cl)cc1)c1ccc(Cl)cc1 |  | inactive
S=C(SSC(=S)N1CCCCC1)N1CCCCC1 | 0.171% [at 46 µM] | 
CCCCCCCCCCCCCCCC[N+](C)(C)C |  | inactive
CCCSP(=O)(OCC)SCCC | 0.363% [at 95.7 µM] | 
CC(C)OC(=S)S | 0.0418% | 
O=[N+]([O-])c1cc(C(F)(F)F)c(Cl)c([N+](=O)[O-])c1Cl | -0.0266% | 
CCCOCC(=Nc1ccc(Cl)cc1C(F)(F)F)n1ccnc1 | 0.269% | 
